# Data as given in PubChem BioAssay AID1159580 (chemical genetic matrix, 2015).
# Where “and” joins values, the source holds several entries; their conditions need not be identical. Identical values can stand only once. The campaign covered roughly 5,500 compounds. About 2,000 (36%) were called active. Inconclusive results (about 18%) are left out. The list shows a part of the results. A number with no mark means an inactive call. Cut-off read from the data, not from the text of the source: active = normalized growth mostly below about 0.91 (no sharp cut-off); inconclusive = no clear call, values can overlap the other calls; inactive = mostly above about 0.92.
# Assay: chemical genetic growth profiling, strain panel (AID 1159580);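 note: tested at 20 µM; growth read once vehicle control cultures reached saturation at 30 °C; 1 = growth at the plate median or of vehicle wells; lower values mean less growth of the strain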
# Details: S. cerevisiae deletion strains, growth OD
structure (smiles),measurement,setting,value
COc1cc(O)c(C)c(O)c1,normalized growth,"locus YAL013W, strain DEP1, active compounds read low",0.999
same,normalized growth,"locus YAL021C, strain ccr4, active compounds read low",1.03
same,normalized growth,"locus YAL026C, strain drs2, active compounds read low",1.02
same,normalized growth,"locus YAL030W, strain snc1, active compounds read low",1.02
same,normalized growth,"locus YBL061C, strain skt5, active compounds read low",1.01
same,normalized growth,"locus YBR009C, strain hhf1, active compounds read low",1.02
same,normalized growth,"locus YBR021W, strain FUR4, active compounds read low",0.995
same,normalized growth,"locus YBR023C, strain chs3, active compounds read low",1.02
same,normalized growth,"locus YBR171W, strain sec66, active compounds read low",1.03
same,normalized growth,"locus YBR229C, strain ROT2, active compounds read low",0.998
same,normalized growth,"locus YBR231C, strain swc5, active compounds read low",1.01
same,normalized growth,"locus YBR279W, strain paf1, active compounds read low",1.01
same,normalized growth,"locus YCL011C, strain gbp2, active compounds read low",1
same,normalized growth,"locus YCL016C, strain dcc1, active compounds read low",1
same,normalized growth,"locus YCL029C, strain bik1, active compounds read low",1.04
same,normalized growth,"locus YCL061C, strain MRC1, active compounds read low",1.01
same,normalized growth,"locus YCL069W, strain vba3, active compounds read low",1.01
same,normalized growth,"locus YCR088W, strain abp1, active compounds read low",1.01
same,normalized growth,"locus YDL005C, strain med2, active compounds read low",1.01
same,normalized growth,"locus YDL035C, strain GPR1, active compounds read low",1.01
same,normalized growth,"locus YDL040C, strain nat1, active compounds read low",1.01
same,normalized growth,"locus YDL074C, strain BRE1, active compounds read low",1.02
same,normalized growth,"locus YDL101C, strain DUN1, active compounds read low",1.01
same,normalized growth,"locus YDL134C, strain PPH21, active compounds read low",1
same,normalized growth,"locus YDL185W, strain tfp1, active compounds read low",1.02
same,normalized growth,"locus YDL192W, strain arf1, active compounds read low",1
same,normalized growth,"locus YDR001C, strain nth1, active compounds read low",1.01
same,normalized growth,"locus YDR069C, strain doa4, active compounds read low",1.01
same,normalized growth,"locus YDR101C, strain arx1, active compounds read low",1
same,normalized growth,"locus YDR137W, strain rgp1, active compounds read low",1.05
same,normalized growth,"locus YDR150W, strain NUM1, active compounds read low",0.995
same,normalized growth,"locus YDR159W, strain sac3, active compounds read low",1.01
same,normalized growth,"locus YDR162C, strain NBP2, active compounds read low",1.02
same,normalized growth,"locus YDR195W, strain ref2",1.02
same,normalized growth,"locus YDR297W, strain sur2, active compounds read low",1.01
same,normalized growth,"locus YDR318W, strain mcm21, active compounds read low",1.01
same,normalized growth,"locus YDR334W, strain swr1, active compounds read low",1.02
same,normalized growth,"locus YDR335W, strain msn5, active compounds read low",1.04
same,normalized growth,"locus YDR388W, active compounds read low",1
same,normalized growth,"locus YDR392W, strain spt3, active compounds read low",1.03
same,normalized growth,"locus YDR502C, strain sam2, active compounds read low",1.04
same,normalized growth,"locus YEL003W, strain gim4, active compounds read low",1.03
same,normalized growth,"locus YEL037C, strain rad23, active compounds read low",1.02
same,normalized growth,"locus YEL061C, strain CIN8 (second series), active compounds read low",1.02
same,normalized growth,"locus YEL061C, strain CIN8, active compounds read low",1
same,normalized growth,"locus YER015W, strain faa2, active compounds read low",1
same,normalized growth,"locus YER016W, strain bim1, active compounds read low",1.02
same,normalized growth,"locus YER110C, active compounds read low",1.01
same,normalized growth,"locus YER111C, strain swi4, active compounds read low",1.01
same,normalized growth,"locus YER155C, strain BEM2 (second series), active compounds read low",1.04
same,normalized growth,"locus YER155C, strain BEM2, active compounds read low",0.999
same,normalized growth,"locus YER167W, strain BCK2, active compounds read low",1
same,normalized growth,"locus YFR010W, strain ubp6, active compounds read low",1.02
same,normalized growth,"locus YGL078C, strain dbp3, active compounds read low",1.03
same,normalized growth,"locus YGL086W, strain mad1, active compounds read low",1.01
same,normalized growth,"locus YGL167C, strain pmr1, active compounds read low",1.01
same,normalized growth,"locus YGL173C, strain kem1, active compounds read low",1.02
same,normalized growth,"locus YGL227W, strain vid30, active compounds read low",1.01
same,normalized growth,"locus YGL240W, strain doc1, active compounds read low",0.977
same,normalized growth,"locus YGL248W, strain PDE1, active compounds read low",1.03
same,normalized growth,"locus YGL253W, strain hxk2, active compounds read low",1.02
same,normalized growth,"locus YGR135W, strain pre9, active compounds read low",1.02
same,normalized growth,"locus YGR252W, strain gcn5, active compounds read low",0.973
same,normalized growth,"locus YHR013C, strain ard1, active compounds read low",1.01
same,normalized growth,"locus YHR027C, strain rpn1, active compounds read low",1.01
same,normalized growth,"locus YHR030C, strain SLT2, active compounds read low",0.997 and 0.992
same,normalized growth,"locus YHR079C, strain IRE1 (second series), active compounds read low",1.01
same,normalized growth,"locus YHR079C, strain IRE1, active compounds read low",0.996
same,normalized growth,"locus YHR094C, strain hxt1, active compounds read low",1.01
same,normalized growth,"locus YHR129C, strain ARP1, active compounds read low",1.01
same,normalized growth,"locus YHR142W, strain chs7, active compounds read low",1.02
same,normalized growth,"locus YHR200W, strain rpn10, active compounds read low",1.02
same,normalized growth,"locus YIL066C, strain RNR3, active compounds read low",1.02
same,normalized growth,"locus YIL073C, strain SPO22, active compounds read low",1.13
same,normalized growth,"locus YIL125W, strain kgd1, active compounds read low",1.02
same,normalized growth,"locus YIR030C, strain dcg1, active compounds read low",1.01
same,normalized growth,"locus YJL092W, strain hpr5, active compounds read low",1.01
same,normalized growth,"locus YJL095W, strain BCK1 (second series), active compounds read low",1.01
same,normalized growth,"locus YJL095W, strain BCK1, active compounds read low",1.01 and 1
same,normalized growth,"locus YJL115W, strain asf1, active compounds read low",1.01
same,normalized growth,"locus YJL129C, strain trk1, active compounds read low",1.05
same,normalized growth,"locus YJL134W, strain LCB3, active compounds read low",1
same,normalized growth,"locus YJL154C, strain vps35, active compounds read low",1.01
same,normalized growth,"locus YJL164C, strain tpk1, active compounds read low",1.03
same,normalized growth,"locus YJL166W, strain qcr8, active compounds read low",1
same,normalized growth,"locus YJL168C, strain set2, active compounds read low",1.01
same,normalized growth,"locus YJL187C, strain SWE1 (second series), active compounds read low",1.01
same,normalized growth,"locus YJL187C, strain SWE1, active compounds read low",1.01
same,normalized growth,"locus YJR043C, strain POL32, active compounds read low",1.02
same,normalized growth,"locus YJR066W, strain TOR1, active compounds read low",0.906
same,normalized growth,"locus YJR075W, strain HOC1, active compounds read low",1
same,normalized growth,"locus YKL009W, strain mrt4, active compounds read low",1.16 [resistant] (active)
same,normalized growth,"locus YKL068W, active compounds read low",1.01
same,normalized growth,"locus YKL085W, strain MDH1 (second series), active compounds read low",1.02
same,normalized growth,"locus YKL085W, strain MDH1, active compounds read low",1.02
same,normalized growth,"locus YKL160W, strain elf1, active compounds read low",1.01
same,normalized growth,"locus YKL190W, strain CNB1, active compounds read low",0.998
same,normalized growth,"locus YKR001C, strain vps1, active compounds read low",1.02
same,normalized growth,"locus YKR026C, strain gcn3, active compounds read low",0.995
same,normalized growth,"locus YKR091W, strain srl3, active compounds read low",1.01
same,normalized growth,"locus YLL001W, strain dnm1, active compounds read low",1.01
same,normalized growth,"locus YLL026W, active compounds read low",1.01
same,normalized growth,"locus YLL041C, strain sdh2, active compounds read low",1.01
same,normalized growth,"locus YLR027C, strain aat2, active compounds read low",1.01
same,normalized growth,"locus YLR039C, strain RIC1, active compounds read low",1.02
same,normalized growth,"locus YLR058C, strain SHM2, active compounds read low",1.01
same,normalized growth,"locus YLR102C, strain apc9, active compounds read low",1.01
same,normalized growth,"locus YLR113W, strain HOG1, active compounds read low",0.975
same,normalized growth,"locus YLR221C, strain rsa3, active compounds read low",1.01
same,normalized growth,"locus YLR258W, strain gsy2, active compounds read low",1.02
same,normalized growth,"locus YLR262C, strain YPT6 (second series), active compounds read low",1.01
same,normalized growth,"locus YLR262C, strain YPT6, active compounds read low",1.05
same,normalized growth,"locus YLR268W, strain sec22, active compounds read low",1.02
same,normalized growth,"locus YLR320W, strain mms22, active compounds read low",1.02
same,normalized growth,"locus YLR330W, strain CHS5, active compounds read low",1
same,normalized growth,"locus YLR342W, strain FKS1 (second series), active compounds read low",1
same,normalized growth,"locus YLR342W, strain FKS1, active compounds read low",1.02
same,normalized growth,"locus YLR357W, strain rsc2, active compounds read low",1.02
same,normalized growth,"locus YLR370C, strain arc18, active compounds read low",1.02
same,normalized growth,"locus YLR371W, strain rom2, active compounds read low",1.01
same,normalized growth,"locus YLR384C, strain iki3, active compounds read low",1.03
same,normalized growth,"locus YLR418C, strain cdc73, active compounds read low",1.02
same,normalized growth,"locus YML016C, strain PPZ1, active compounds read low",1.01
same,normalized growth,"locus YML032C, strain rad52, active compounds read low",1
same,normalized growth,"locus YML120C, strain ndi1, active compounds read low",0.97
same,normalized growth,"locus YML124C, strain tub3, active compounds read low",1.01
same,normalized growth,"locus YMR058W, strain fet3, active compounds read low",1.01
same,normalized growth,"locus YMR078C, strain ctf18, active compounds read low",1.03
same,normalized growth,"locus YMR125W, strain sto1, active compounds read low",1.04
same,normalized growth,"locus YMR129W, active compounds read low",1.02
same,normalized growth,"locus YMR205C, strain PFK2, active compounds read low",1.01
same,normalized growth,"locus YMR223W, strain ubp8, active compounds read low",1.02
same,normalized growth,"locus YMR231W, strain pep5, active compounds read low",1.02
same,normalized growth,"locus YMR307W, strain GAS1, active compounds read low",1.01
same,normalized growth,"locus YNL067W, strain RPL9B, active compounds read low",1.01
same,normalized growth,"locus YNL071W, strain lat1, active compounds read low",1.03
same,normalized growth,"locus YNL183C, strain NPR1, active compounds read low",0.92
same,normalized growth,"locus YNL209W, strain ssb2, active compounds read low",1.03
same,normalized growth,"locus YNL233W, strain BNI4, active compounds read low",1.01
same,normalized growth,"locus YNL248C, strain rpa49, active compounds read low",1.04
same,normalized growth,"locus YNL250W, strain rad50, active compounds read low",1.03
same,normalized growth,"locus YNL271C, strain bni1, active compounds read low",1.03
same,normalized growth,"locus YNL298W, strain CLA4, active compounds read low",1.03
same,normalized growth,"locus YNL307C, strain MCK1, active compounds read low",1.03
same,normalized growth,"locus YNL322C, strain KRE1 (second series), active compounds read low",1.02
same,normalized growth,"locus YNR049C, strain mso1, active compounds read low",1.01
same,normalized growth,"locus YNR052C, strain pop2, active compounds read low",1.01
same,normalized growth,"locus YOL006C, strain TOP1, active compounds read low",1.19
same,normalized growth,"locus YOL012C, strain htz1",0.903
same,normalized growth,"locus YOL147C, strain pex11, active compounds read low",1.02
same,normalized growth,"locus YOR001W, strain rrp6, active compounds read low",1.02
same,normalized growth,"locus YOR061W, strain CKA2, active compounds read low",1.01
same,normalized growth,"locus YOR069W, strain VPS5, active compounds read low",1.01
same,normalized growth,"locus YOR070C, strain gyp1, active compounds read low",1.01
same,normalized growth,"locus YOR080W, strain dia2, active compounds read low",1.02
same,normalized growth,"locus YOR083W, strain WHI5, active compounds read low",1.01
same,normalized growth,"locus YOR106W, strain vam3, active compounds read low",0.998
same,normalized growth,"locus YOR136W, strain idh2, active compounds read low",1.02
same,normalized growth,"locus YOR144C, strain elg1, active compounds read low",1.01
same,normalized growth,"locus YOR184W, strain ser1, active compounds read low",1.02
same,normalized growth,"locus YOR231W, strain MKK1, active compounds read low",1.01
same,normalized growth,"locus YOR265W, strain rbl2, active compounds read low",1.01
same,normalized growth,"locus YOR270C, strain vph1, active compounds read low",1.05
same,normalized growth,"locus YOR290C, strain snf2, active compounds read low",0.988
same,normalized growth,"locus YOR316C, strain cot1, active compounds read low",1.01
same,normalized growth,"locus YPL051W, strain arl3, active compounds read low",1.02
same,normalized growth,"locus YPL078C, strain atp4, active compounds read low",1.03
same,normalized growth,"locus YPL106C, strain sse1, active compounds read low",1.01
same,normalized growth,"locus YPL240C, strain hsp82, active compounds read low",1.02
same,normalized growth,"locus YPL241C, strain CIN2, active compounds read low",1
same,normalized growth,"locus YPL256C, strain CLN2, active compounds read low",0.985
same,normalized growth,"locus YPR119W, strain clb2, active compounds read low",1.01
same,normalized growth,"locus YPR141C, strain kar3, active compounds read low",1.01
same,normalized growth,"locus YPR163C, strain tif3, active compounds read low",1.03
same,normalized growth,"locus YPR167C, strain met16, active compounds read low",1.03
same,normalized growth,"strain wtn01, active compounds read low",1.02
